Measurements taken from PubChem BioAssay AID1159580 (chemical genetic matrix, 2015).
About 2,000 (36%) of roughly 5,500 compounds were called active. Another 18% or so got no clear call; they are omitted. No stated cut-off is given here; in the data, active means normalized growth mostly below about 0.91 (no sharp cut-off); inconclusive means no clear call, values can overlap the other calls; inactive means mostly above about 0.92. Some of the results follow.

Test: chemical genetic growth profiling, strain panel (AID 1159580);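 further: tested at 20 µM; growth read once vehicle control cultures reached saturation at 30 °C; 1 = growth at the plate median or of vehicle wells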
Details: growth OD

Measured: normalized growth

CC1CC2C3CC(F)C4=CC(=O)C=CC4(C)C3(F)C(O)CC2(C)C1(O)C(=O)CO (centres undefined)
inactive: S. cerevisiae deletion strains, locus YJR043C, strain POL32, stronger effect = lower value 1.08 | S. cerevisiae deletion strains, locus YJR075W, strain HOC1, stronger effect = lower value 1.02 | S. cerevisiae deletion strains, locus YKL009W, strain mrt4, stronger effect = lower value 1.01 | S. cerevisiae deletion strains, locus YKL068W, stronger effect = lower value 1.01 | S. cerevisiae deletion strains, locus YKL085W, strain MDH1 (second series), stronger effect = lower value 1.01 | S. cerevisiae deletion strains, locus YKL085W, strain MDH1, stronger effect = lower value 1.01 | S. cerevisiae deletion strains, locus YKL160W, strain elf1, stronger effect = lower value 0.984 | S. cerevisiae deletion strains, locus YKL190W, strain CNB1, stronger effect = lower value 1.02 | S. cerevisiae deletion strains, locus YKR001C, strain vps1, stronger effect = lower value 1.03 | S. cerevisiae deletion strains, locus YKR026C, strain gcn3, stronger effect = lower value 0.998 | S. cerevisiae deletion strains, locus YKR091W, strain srl3, stronger effect = lower value 1 | S. cerevisiae deletion strains, locus YLL001W, strain dnm1, stronger effect = lower value 0.984 | S. cerevisiae deletion strains, locus YLL026W, stronger effect = lower value 0.997 | S. cerevisiae deletion strains, locus YLL041C, strain sdh2, stronger effect = lower value 0.999 | S. cerevisiae deletion strains, locus YLR027C, strain aat2, stronger effect = lower value 0.997 | S. cerevisiae deletion strains, locus YLR039C, strain RIC1, stronger effect = lower value 1.08 | S. cerevisiae deletion strains, locus YLR058C, strain SHM2, stronger effect = lower value 1.02 | S. cerevisiae deletion strains, locus YLR102C, strain apc9, stronger effect = lower value 1.02 | S. cerevisiae deletion strains, locus YLR221C, strain rsa3, stronger effect = lower value 0.985 | S. cerevisiae deletion strains, locus YLR258W, strain gsy2, stronger effect = lower value 0.995 | S. cerevisiae deletion strains, locus YLR262C, strain YPT6 (second series), stronger effect = lower value 0.984 | S. cerevisiae deletion strains, locus YLR262C, strain YPT6, stronger effect = lower value 1.08 | S. cerevisiae deletion strains, locus YLR268W, strain sec22, stronger effect = lower value 1.02 | S. cerevisiae deletion strains, locus YLR320W, strain mms22, stronger effect = lower value 0.993 | S. cerevisiae deletion strains, locus YLR330W, strain CHS5, stronger effect = lower value 1.02 | S. cerevisiae deletion strains, locus YLR342W, strain FKS1 (second series), stronger effect = lower value 1.1 | S. cerevisiae deletion strains, locus YLR342W, strain FKS1, stronger effect = lower value 0.991 | S. cerevisiae deletion strains, locus YLR357W, strain rsc2, stronger effect = lower value 1.01 | S. cerevisiae deletion strains, locus YLR370C, strain arc18, stronger effect = lower value 1 | S. cerevisiae deletion strains, locus YLR371W, strain rom2, stronger effect = lower value 1.01 | S. cerevisiae deletion strains, locus YLR384C, strain iki3, stronger effect = lower value 0.986 | S. cerevisiae deletion strains, locus YLR418C, strain cdc73, stronger effect = lower value 1 | S. cerevisiae deletion strains, locus YML016C, strain PPZ1, stronger effect = lower value 1.02 | S. cerevisiae deletion strains, locus YML032C, strain rad52, stronger effect = lower value 1.05 | S. cerevisiae deletion strains, locus YML120C, strain ndi1, stronger effect = lower value 1 | S. cerevisiae deletion strains, locus YML124C, strain tub3, stronger effect = lower value 1.02 | S. cerevisiae deletion strains, locus YMR058W, strain fet3, stronger effect = lower value 1.01 | S. cerevisiae deletion strains, locus YMR078C, strain ctf18, stronger effect = lower value 1.02 | S. cerevisiae deletion strains, locus YMR125W, strain sto1, stronger effect = lower value 0.986 | S. cerevisiae deletion strains, locus YMR129W, stronger effect = lower value 1 | S. cerevisiae deletion strains, locus YMR205C, strain PFK2, stronger effect = lower value 0.984 | S. cerevisiae deletion strains, locus YMR223W, strain ubp8, stronger effect = lower value 1.04 | S. cerevisiae deletion strains, locus YMR231W, strain pep5, stronger effect = lower value 0.995 | S. cerevisiae deletion strains, locus YMR263W, strain SAP30, stronger effect = lower value 1.04 | S. cerevisiae deletion strains, locus YMR307W, strain GAS1, stronger effect = lower value 1.09 | S. cerevisiae deletion strains, locus YNL067W, strain RPL9B, stronger effect = lower value 1.03 | S. cerevisiae deletion strains, locus YNL071W, strain lat1, stronger effect = lower value 0.999 | S. cerevisiae deletion strains, locus YNL128W, strain TEP1, stronger effect = lower value 1.01 | S. cerevisiae deletion strains, locus YNL153C, strain GIM3, stronger effect = lower value 1.03 | S. cerevisiae deletion strains, locus YNL209W, strain ssb2, stronger effect = lower value 0.996 | S. cerevisiae deletion strains, locus YNL233W, strain BNI4, stronger effect = lower value 1.02 | S. cerevisiae deletion strains, locus YNL248C, strain rpa49, stronger effect = lower value 1.01 | S. cerevisiae deletion strains, locus YNL250W, strain rad50, stronger effect = lower value 1.04 | S. cerevisiae deletion strains, locus YNL271C, strain bni1, stronger effect = lower value 1.03 | S. cerevisiae deletion strains, locus YNL298W, strain CLA4, stronger effect = lower value 1.03 | S. cerevisiae deletion strains, locus YNL307C, strain MCK1, stronger effect = lower value 1.05 | S. cerevisiae deletion strains, locus YNL322C, strain KRE1 (second series), stronger effect = lower value 0.974 | S. cerevisiae deletion strains, locus YNL322C, strain KRE1, stronger effect = lower value 1.02 | S. cerevisiae deletion strains, locus YNR049C, strain mso1, stronger effect = lower value 0.992 | S. cerevisiae deletion strains, locus YNR052C, strain pop2, stronger effect = lower value 1.03 | S. cerevisiae deletion strains, locus YOL006C, strain TOP1, stronger effect = lower value 1.06 | S. cerevisiae deletion strains, locus YOL012C, strain htz1 0.779 | S. cerevisiae deletion strains, locus YOL147C, strain pex11, stronger effect = lower value 1.02 | S. cerevisiae deletion strains, locus YOR001W, strain rrp6, stronger effect = lower value 1.03 | S. cerevisiae deletion strains, locus YOR061W, strain CKA2, stronger effect = lower value 1.02 | S. cerevisiae deletion strains, locus YOR069W, strain VPS5, stronger effect = lower value 1.01 | S. cerevisiae deletion strains, locus YOR070C, strain gyp1, stronger effect = lower value 1 | S. cerevisiae deletion strains, locus YOR080W, strain dia2, stronger effect = lower value 0.995 | S. cerevisiae deletion strains, locus YOR083W, strain WHI5, stronger effect = lower value 0.965 | S. cerevisiae deletion strains, locus YOR106W, strain vam3, stronger effect = lower value 0.97 | S. cerevisiae deletion strains, locus YOR136W, strain idh2, stronger effect = lower value 1.03 | S. cerevisiae deletion strains, locus YOR144C, strain elg1, stronger effect = lower value 1.02 | S. cerevisiae deletion strains, locus YOR184W, strain ser1, stronger effect = lower value 1.08 | S. cerevisiae deletion strains, locus YOR265W, strain rbl2, stronger effect = lower value 1.01 | S. cerevisiae deletion strains, locus YOR270C, strain vph1, stronger effect = lower value 0.928 | S. cerevisiae deletion strains, locus YOR290C, strain snf2, stronger effect = lower value 0.988 | S. cerevisiae deletion strains, locus YOR316C, strain cot1, stronger effect = lower value 1.03 | S. cerevisiae deletion strains, locus YPL051W, strain arl3, stronger effect = lower value 0.989 | S. cerevisiae deletion strains, locus YPL055C, strain LGE1, stronger effect = lower value 1.09 | S. cerevisiae deletion strains, locus YPL078C, strain atp4, stronger effect = lower value 1.03 | S. cerevisiae deletion strains, locus YPL106C, strain sse1, stronger effect = lower value 0.957 | S. cerevisiae deletion strains, locus YPL240C, strain hsp82, stronger effect = lower value 1 | S. cerevisiae deletion strains, locus YPL241C, strain CIN2, stronger effect = lower value 1.02 | S. cerevisiae deletion strains, locus YPR119W, strain clb2, stronger effect = lower value 1.01 | S. cerevisiae deletion strains, locus YPR141C, strain kar3, stronger effect = lower value 1.02 | S. cerevisiae deletion strains, locus YPR163C, strain tif3, stronger effect = lower value 1.04 | S. cerevisiae deletion strains, locus YPR167C, strain met16, stronger effect = lower value 1.01 | S. cerevisiae deletion strains, strain wtn01, stronger effect = lower value 1.02 | S. cerevisiae strains, strain wild type, stronger effect = lower value 1.03
